NALP1 inh: NALP1 inhibition; S. cerevisiae NALP1/ASC/caspase-1 growth, X-gal OD620, 72 h; inhibition, % at 10 µM; 0.61% of 280,000 active; in the data active = inhibition mostly above about 24%, no sharp cut-off; inactive = mostly below about 32%
Mot1-301 SUMO: blocks SUMOylation pathway, rescuing yeast Mot1-301 growth; growth rescue, % at 18.8 µM; 1% of 320,000 active; S. cerevisiae Mot1-301 growth rescue, ATP luminescence, 38.5C; percent above DMSO median, 100 means doubled;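 active = every valid replicate shows activation above 250% relative to neutral control wells; inactive = the rest, any valid replicate at or below 250%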;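 note: OY570 slx delta 5 strain wells were the positive control but not used for scaling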
PolyA inhibitor: blocks polyadenylation in yeast reporter cells. S. cerevisiae SKY197-pL101 polyadenylation reporter, beta-gal luminescence; efflux-impaired pdr1/pdr3 knockout yeast; score 100 = 6 SD above DMSO. activity score, % at 12 µM. 0.02% of 300,000 active. AID 1875;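 active = lowest replicate activity score at least 50, where 100 means six control SD above control mean; inconclusive = lowest score under 50 but half or more replicates reach 50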;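 note: yeast exposed to compound for 9 h at 30 °C; higher score means more reporter readthrough which indicates perturbed polyadenylation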
NLRP3 yeast inh: NALP3 inhibition in yeast. Yeast reconstituted NLRP3/ASC/caspase-1, beta-gal luminescence, 24 h. inhibition, % at 10 µM. 0.39% of 330,000 active. AID 2825;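 active = inhibition of 50% or more; inactive = inhibition below 50%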;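 note: plate controls were induced DMSO wells for no effect and uninduced yeast grown without galactose for full effect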
Yeast Mot1 SUMO: SUMO pathway inhibitors in yeast Mot1-301 growth. shares compounds with Mot1-301 SUMO. S. cerevisiae Mot1-301 galactose growth, ATP luminescence, 24 h; -100 = growth of slx-deleted rescue strain. growth activity, percent, % at 42 µM. 2,300 tested, under 10 active;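 active = Signal drops as the depositor expects, and the fitted half-maximal dose is no more than ten times the top valid tested dose; inconclusive = Poor fit, or a flat curve whose signal drops by 30% to 70%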;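 note: more negative values mean stronger growth rescue toward the control strain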
* hit, by the source's call. Compounds with a hit are over-represented: about 1.8% of the library has one in this group of screens.

O=C(Nc1nnc(-c2ccco2)o1)c1ccc(S(=O)(=O)N2CCCC2)cc1 was read as NALP1 inh -2, Mot1-301 SUMO 474*, PolyA inhibitor -14, NLRP3 yeast inh 21 and Yeast Mot1 SUMO 0.
Fc1ccc(CSc2ncnc3nc[nH]c23)cc1 was read as NALP1 inh 23, Mot1-301 SUMO -5, PolyA inhibitor -7 and NLRP3 yeast inh 6.
Screening CCc1ccc(OCCCOc2ccc(C=O)cc2)cc1 returned NALP1 inh 14, Mot1-301 SUMO 3, PolyA inhibitor -12 and NLRP3 yeast inh 27.
For CN(Cc1cccnc1)Cc1cn[nH]c1-c1ccc(-c2ccccc2)cc1 the results were NALP1 inh -58, Mot1-301 SUMO 791*, PolyA inhibitor -18, NLRP3 yeast inh -3 and Yeast Mot1 SUMO 0.
CCn1c(C)c(C(C)=O)c(N2CCN(c3ccc(F)cc3)CC2)nc1=S was read as NALP1 inh -15, Mot1-301 SUMO 917*, PolyA inhibitor -6, NLRP3 yeast inh 6 and Yeast Mot1 SUMO 0.
N#Cc1c2ccc([N+](=O)[O-])cc2[n+]([O-])n1-c1ccccc1 was read as Mot1-301 SUMO 384*, NLRP3 yeast inh -7 and Yeast Mot1 SUMO -1.
Screening Cc1cc(S(=O)(=O)N2CCCCC2CCNC(=O)C(=O)NCC2CCCO2)ccc1F (stereo unspecified) returned Mot1-301 SUMO 391*, PolyA inhibitor 14, NLRP3 yeast inh 17 and Yeast Mot1 SUMO 0.
Screening CCOC(=O)Cn1c(=O)oc2cc(S(=O)(=O)NC(C)(C)CC)ccc21 returned Mot1-301 SUMO 643*, PolyA inhibitor 20, NLRP3 yeast inh 3 and Yeast Mot1 SUMO 0.
`COc1ccc(OC(=O)c2cccc(S(=O)(=O)N3CC(C)OC(C)C3)c2)cc1` (stereo unspecified) gave NLRP3 yeast inh 19.
O=C(CN1CCSC1=NCc1ccccc1)c1ccc(Cl)c(Cl)c1 was read as NALP1 inh 46*, Mot1-301 SUMO 1, PolyA inhibitor 10 and NLRP3 yeast inh 32.
`CCN(CC)CCCN1C(=O)C(=O)/C(=C(/O)c2ccccc2)C1c1cc(OC)ccc1OC` (stereo unspecified) gave NALP1 inh -13, Mot1-301 SUMO 685*, PolyA inhibitor -6, NLRP3 yeast inh 2 and Yeast Mot1 SUMO 0.
Screening N=c1c2c3c(sc2ncn1Cc1ccco1)CCCCC3 returned NALP1 inh 16, Mot1-301 SUMO -17, PolyA inhibitor -1 and NLRP3 yeast inh 21.
For CCn1c(NC(=O)c2ccc(COc3ccc(C)cc3[N+](=O)[O-])o2)nc2ccccc21 the results were NALP1 inh 10, Mot1-301 SUMO -14, PolyA inhibitor 2 and NLRP3 yeast inh 12.
Screening O=C(Nc1ccc(-c2nc3cc(NC(=O)c4cccs4)ccc3o2)cc1)c1cccs1 returned NALP1 inh 12, Mot1-301 SUMO -8, PolyA inhibitor -10 and NLRP3 yeast inh 37.
For CC(NC(=O)CCNC(=O)c1ccco1)c1ccc(F)cc1 (stereo unspecified) the results were NALP1 inh 15, Mot1-301 SUMO -14, PolyA inhibitor -9 and NLRP3 yeast inh 7.
Screening O=C(CSc1ccccc1)Nc1cccc(NC(=O)c2ccco2)c1 returned NALP1 inh 8, Mot1-301 SUMO -5, PolyA inhibitor 21 and NLRP3 yeast inh 1.
Screening Cc1cc(C(F)(F)F)c(C#N)c(=O)[nH]1 returned NALP1 inh 0, Mot1-301 SUMO active, NLRP3 yeast inh 12 and Yeast Mot1 SUMO 0.
For CCc1cccc(OCCCn2ccnc2)c1 the results were NALP1 inh 34, Mot1-301 SUMO 33, PolyA inhibitor 5 and NLRP3 yeast inh -30.
Screening CC(=Nc1ccccc1)C1=C(O)CC(C)(C)CC1=O returned NALP1 inh -4, Mot1-301 SUMO 432*, PolyA inhibitor 12, NLRP3 yeast inh 2 and Yeast Mot1 SUMO 1.
For N#C/C(=C\c1cc([N+](=O)[O-])c(N2CCOCC2)cc1N1CCOCC1)c1nc2ccccc2[nH]1 the results were NALP1 inh 44, Mot1-301 SUMO 361*, PolyA inhibitor -10, NLRP3 yeast inh 20 and Yeast Mot1 SUMO 1.

Screening results as filed in PubChem BioAssay.
